Assay outcomes (PubChem BioAssay)
Compounds with a hit are over-represented: about 10% of the library has one in this group of screens.
G9a block: qHTS Assay for Inhibitors of Histone Lysine Methyltransferase G9a; 350,000 tested, 8.8% active; G9a H3K9 monomethylation, AlphaScreen, 2 h; AID 504332, 2011; Histone-lysine N-methyltransferase EHMT2 (Homo sapiens), Q96KQ7; Potency, µM (highest dose often 102 µM), for the others: top-dose activity, negative = inhibition, usual class: inhibitors; note: potency is the fitted concentration of half-maximal effect; nearly all actives have a fitted effect of over 75% in size
Target sequence (Q96KQ7 913-1193 limits assumed): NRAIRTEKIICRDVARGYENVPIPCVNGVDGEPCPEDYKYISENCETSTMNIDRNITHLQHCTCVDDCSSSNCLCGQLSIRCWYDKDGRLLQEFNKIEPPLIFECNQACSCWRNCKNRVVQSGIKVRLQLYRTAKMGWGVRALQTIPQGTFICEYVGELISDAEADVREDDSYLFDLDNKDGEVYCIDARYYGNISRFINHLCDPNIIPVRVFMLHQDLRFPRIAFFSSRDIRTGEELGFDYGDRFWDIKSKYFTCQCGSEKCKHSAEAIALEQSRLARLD
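G9a (20 nM) preincubated 15 min RT with compounds, then 500 nM biotinylated H3K9 peptide and 20 uM SAM added; 2 h RT reaction. Monomethyl-H3K9 product detected by AlphaScreen with anti-H3K9me1 antibody, streptavidin donor and anti-rabbit IgG acceptor beads.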
CCT chaperon mod: High-Throughput Screening for Modulators of Cytosolic Chaperonin Activity | purified chaperonin ATPase assay, HTRF ADP detection, 30 min | activity change, % (concentration not given with the values), hits read low | 360,000 tested, 0.3% active | AID 651819, 2012; in the data active = activity change below about -30%
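ATPase activity: ADP formed was measured by HTRF Transcreener (665/615 nm ratio) after 30 min at 37 deg C with 10 uM ATP. Compounds screened at one 76 uM concentration against 40 or 20 nM TRiC in Tris pH 7.4/KCl/MgCl2/DTT buffer.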
MmCpn inh: Inhibitors of TCP-1 ring complex (TRiC) of Methanococcus maripaludis (MmCpn): qHTS | Chaperonin Mm-Cpn (Methanococcus maripaludis) | purified Mm-Cpn ATPase, ADP Transcreener TR-FRET | Potency, µM (highest dose often 76.9 µM), inactives show top-dose activity, negative = inhibition, actives largely listed as inhibitors | 330,000 tested, 0.031% active; note: potency is the fitted concentration of half-maximal effect; nearly all actives have a fitted effect of over 80% in size
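Purified archaeal Mm-CPN (25nM final) preincubated 10 min at 37degC with compound, then 10uM ATP for 30 min at 37degC; ADP measured by HTRF Transcreener TR-FRET; buffer 30 mM TRIS pH 7.4, 100mM KCl, 5mM MgCl2, 1mM DTT.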
VDR inh: Inhibitors of the vitamin D receptor (VDR): qHTS; 400,000 tested, 0.93% active; VDR-SRC2-3 peptide fluorescence polarization, 2 h; Vitamin D3 receptor (Homo sapiens), P11473; AID 504847, 2011; Potency, µM, for inactives: max response, negative = inhibition, hits mostly inhibitors; note: potency is the fitted concentration of half-maximal effect
Target sequence (P11473 whole entry, looked up): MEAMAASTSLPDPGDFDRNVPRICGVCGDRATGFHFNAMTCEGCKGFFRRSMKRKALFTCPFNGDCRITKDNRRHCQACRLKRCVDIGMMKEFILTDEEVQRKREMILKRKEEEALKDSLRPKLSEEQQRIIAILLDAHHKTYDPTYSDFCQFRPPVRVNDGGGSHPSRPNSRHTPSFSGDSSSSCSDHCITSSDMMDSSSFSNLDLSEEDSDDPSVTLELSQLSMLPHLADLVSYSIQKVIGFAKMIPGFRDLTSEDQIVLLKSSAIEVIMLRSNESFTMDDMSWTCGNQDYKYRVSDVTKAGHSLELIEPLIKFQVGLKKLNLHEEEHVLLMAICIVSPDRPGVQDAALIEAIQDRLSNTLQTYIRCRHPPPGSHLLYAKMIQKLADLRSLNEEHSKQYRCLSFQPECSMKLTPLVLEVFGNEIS
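Fluorescence polarization assay of small-molecule disruption of VDR binding to coregulator peptide SRC2-3. Compounds and controls pin-transferred, then read after 2 h incubation at ambient room temperature.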
Sfp PPTase inh: qHTS Assay for Inhibitors of Bacillus subtilis Sfp phosphopantetheinyl transferase (PPTase). 4'-phosphopantetheinyl transferase ffp (Bacillus subtilis), Q9F4F7. Biochemical Sfp PPTase activity, qHTS. Potency, µM, without a hit: largest response in the series, negative = inhibition, usual class: inhibitors. 310,000 tested, 3.5% active;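 note: the enzyme is Sfp with the accession as filed and its product quenches rhodamine fluorescence; potency is the fitted concentration of half-maximal effect; 0% = enzyme reaction without inhibitor and -100% = no enzyme wells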
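Fluorescence-quenching assay: 15 nM Sfp-PPTase preincubated 15 min at room temperature with compound, then 5 uM rhodamine-CoA and 12.5 uM BHQ-2-labelled YbbR peptide added. Fluorescence (ex 525/em 598 nm) read at start and after 30 min; difference gives rate.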
PLK1 PBD block: qHTS for Inhibitors of PLK1-PDB (polo-like kinase 1 - polo-box domain): Primary Screen; 360,000 tested, 2.8% active; Serine/threonine-protein kinase PLK1 (Homo sapiens), P53350; Potency, µM, for the others: max response, negative = inhibition, usual class: inhibitors; AID 720504, 2013; Plk1 PBD binding of FITC phosphopeptide, fluorescence polarization; note: potency is the fitted concentration of half-maximal effect; series mostly up to about 57 µM; nearly all actives have a fitted effect of over 65% in size
* hit, by the source's call; ? = inconclusive; . = not tested or not shown; [ ] = remark or other dose. Unless noted, calls come from the whole dose curve; as a rule, active = well fitted curve in the direction sought with a large enough effect; inconclusive = small, poorly fitted or top-dose-only effect, or another doubt; inactive = no such curve, though single readings can be large; an effect the other way counts as inactive or inconclusive. Unless noted, % is set by controls: 0 for no effect and ±100 for the full control effect.

SMILES	G9a block	CCT chaperon mod	MmCpn inh	VDR inh	Sfp PPTase inh	PLK1 PBD block
Cc1cc2oc(=O)cc(-c3ccccc3)c2c(C)c1-c1ccc(CO)cc1	?	0.5	3.8%	?	126µM*	-0.4%
O=C(COc1cc(Cl)ccc1Cl)Nc1ccc(Cl)cc1C(=O)c1ccccc1	-24.5%[59 µM]	.	.	-1.5%	.	.
O=C(c1ccco1)N1CCC[C@@]2(CCN(Cc3ccncc3)C2)C1	6.7%[12.7 µM]	.	.	-16.8%	?	.
O=C1NC(=S)NC(=O)C1Cc1ccccc1O	.	-0.7	.	-0.8%	.	-1.3%
COC(=O)c1ccccc1-n1c(C)nc2ccccc2c1=O	27.4%[59 µM]	0.2	-1.4%	3.6%	-4.7%	-2.3%
COc1ccc(NC(c2ccccc2)P(=O)(Oc2ccccc2)Oc2ccccc2)cc1 (configuration not stated)	25.1µM*	-0.9	0.3%	-14.2%	5.3%	2.6%
CCN1C(=O)/C(=C\c2ccc([N+](=O)[O-])s2)C(=O)NC1=S	2.82µM*	.	-10.2%	.	10µM*	.
N#Cc1cccc(NC(=O)N2CC3(CCN(C(=O)Oc4ccccc4)CC3)C2)c1	11.0%[12.7 µM]	.	.	-4.5%	13.7%	.
Cc1c(Cl)cccc1N1C(=O)NC(=O)/C(=C\c2cc(C)n(-c3cccc(C(=O)O)c3C)c2C)C1=O	.	-1.1	-0.4%	7.1%	-10.2%	26.7µM*
NC(N)=NN=C(/C=C/c1ccc([N+](=O)[O-])o1)/C=C/c1ccc([N+](=O)[O-])o1	?	.	.	?	50.1µM*	.
CC1O[C@@H](OC2CC[C@@]3(C=O)C4CC[C@]5(C)C(C6=CC(=O)OC6)CC[C@@]5(O)C4CC[C@]3(O)C2)C(O)C(O)C1O (some centres not stated)	-30.3%[2.33 µM]	.	.	-7.1%	3.2%	.
Cc1nn(-c2ccccc2)c(Cl)c1C1C(C#N)=C(N)Oc2c1c(=O)oc1ccccc21 (configuration not stated)	-28.3%[59 µM]	-5.5	-3.1%	-8.2%	10.9%	-0.5%
Cc1cccc(N2C(=O)NC(=O)/C(=C\c3cccn3-c3ccc(Cl)cc3)C2=O)c1	24.0%[0.501 µM]	0.9	0.4%	17.5%	50.1µM*	0.532µM*
C[C@]12CC[C@@H]3c4ccc(OC(=O)N(CCCl)CCCl)cc4CC[C@H]3[C@@H]1CC[C@@H]2O	?	.	.	50.1µM*	-0.5%	.
O=C(c1cccnc1)c1cc2ccccc2[nH]1	-4.7%[59 µM]	-3.5	2.1%	-3.3%	1.4%	-4.5%
CN1/C(=C\C=Nc2ccccc2)C(C)(C)c2ccccc21	79.4µM*	-1.6	-2.1%	10.5%	79.4µM*	2.0%
c1nc[n]([Sn]([CH]2CCCCC2)([CH]2CCCCC2)[CH]2CCCCC2)n1	.	.	.	50.1µM*	?	.
CCc1ccc(N2C(=O)NC(=O)/C(=C\c3cc(C)n(-c4cc(C(=O)O)cc(C(=O)O)c4)c3C)C2=O)cc1	35.5µM*	1.9	-3.8%	-13.3%	-6.9%	?
C[C@H](N)CN1CCc2ccc(Br)cc21	44.7µM*	1.4	.	-2.0%	.	-0.2%
O=C1NC(=O)N(c2ccc3c(c2)OCO3)C(=O)/C1=C/c1cccs1	11.2µM*	-3.2	-4.8%	79.4µM*	11.2µM*	2.12µM*
COc1ccc(NC(=O)N2CC[C@@]3(CCCN(C(=O)Oc4ccccc4)C3)C2)cc1	5.1%[12.7 µM]	.	.	4.9%	8.8%	.
Cc1ccc(-n2c(O)c(C=NC3CCCCC3N)c(=O)[nH]c2=O)cc1C (configuration not stated)	?	0.5	1.3%	9.2%	2.1%	-4.2%
CN(C)c1ncc(/C=C2/C(=O)NC(=S)N(C3CCCCC3)C2=O)cn1	.	.	-9.3%	.	44.7µM*	.
CCOc1ccc(CCNC(=O)c2cc3c(-c4cccc(OC)c4)nn(C)c3s2)cc1OCC	?	.	.	-9.1%	.	.
Cc1nn(Cc2ccccc2)c2c1C(c1ccco1)C(C#N)=C(N)O2 (configuration not stated)	?	1.8	-2.3%	1.1%	-23.7%	?
SMILES	G9a block	CCT chaperon mod	MmCpn inh	VDR inh	Sfp PPTase inh	PLK1 PBD block
CSc1ncc(/C=C2/C(=O)NC(=O)N(C3CCCCC3)C2=O)cn1	?	-1.5	-0.4%	20µM*	39.8µM*	10.6µM*
C[C@@]12C(=O)N(Cc3ccco3)CC(=O)N1[C@H]1c3ccccc3OC[C@@H]1[C@@H]2c1ccccc1	.	-0.7	-0.2%	?	.	-9.4%
COc1ccc(OC)c(C2C(C#N)=C(N)Oc3c2c(C)nn3-c2ccc(C)cc2)c1 (configuration not stated)	25.1µM*	-3.2	0.0%	-16.6%	17.3%	29.9µM*
Cc1nn(-c2ccccc2)c2c1C(c1ccc(F)cc1F)C(C#N)=C(N)O2 (configuration not stated)	-31.0%[59 µM]	0.3	-0.2%	?	3.2%	21.2µM*
O=C1NC(=S)NC(=O)C1Nc1ccc(Cl)cc1	.	-2.0	.	?	.	2.99µM*
CCc1ccc(N2C(=O)NC(=O)/C(=C/c3ccsc3)C2=O)cc1	39.8µM*	.	2.8%	.	50.1µM*	.
COC(=O)C12CC3=CCC4C(=O)N(c5ccccc5)C(=O)C4C3Cc3ccccc3[C@@H]1CNC2=O (some centres not stated)	.	.	.	10.9%	-15.0%	.
C[C@@H]1CC[C@H]2[C@H](C)[C@H]3CC[C@@]4(O)[C@@H]5CC(=O)[C@H]6CC(=O)CC[C@]6(C)[C@H]5C[C@H]4[C@@H]3CN2C1	.	.	.	5.0%	33.8%	.
O=C(O)C1CN(CP(=O)(O)O)CCN1 (configuration not stated)	19.5%[59 µM]	.	.	9.5%	-0.3%	.
O=C1Nc2cc(C(=O)N3CCC4(CC3)OCCO4)ccc2NC1CSCc1cccc(F)c1 (configuration not stated)	7.08µM*	.	-1.5%	.	50.1µM*	.
O=C(O)c1cccc2nc3ccccc3nc12	39.8µM*	-1.3	-0.1%	-28.1%	17.6%	1.2%
CC[N@+]1(C)CCC[C@@H](OC(=O)C(O)(c2ccccc2)c2ccccc2)C1	13.7%[21.5 µM]	.	.	-2.6%	9.5%	.
CC(C)(C)n1cccc1/C=C1\C(=O)NC(=O)N(c2ccccc2)C1=O	?	0.2	2.5%	18.4%	-26.9%	23.8µM*
CCOc1ccc2cc(C#N)c(=O)oc2c1	.	.	.	3.4%	8.3%	.
CCC(C)N1C(=O)/C(=C\c2cnc(N(C)C)nc2)C(=O)NC1=S (configuration not stated)	7.94µM*	-2.6	-1.4%	44.7µM*	50.1µM*	6.7µM*
